For seven compounds, Potency results are on record in PubChem BioAssay (Tox21).

The nature of experiment [1]: Nuclear factor erythroid 2-related factor 2/antioxidant responsive element (Nrf2/ARE) small molecule agonists: qHTS cell viability counter screen in human keratinocytes (AID 1919968; active = well fitted curve in the direction sought with a large enough effect in the repeat runs; an effect the other way counts as inactive or inconclusive; note: nearly all actives have a fitted effect of over 55% in size; note: potency is the fitted concentration of half-maximal effect). The method in brief: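 In human HaCaT keratinocytes stably expressing an ARE-driven luciferase, compound exposure lasted 23 h at 37 C under 5% CO2. Viable cells are quantified with a protease-based fluorogenic reagent (CellTiter-Fluor) read 1 h after addition.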

Experiment [2] in a line: Nuclear factor erythroid 2-related factor 2/antioxidant responsive element (Nrf2/ARE) small molecule agonists: luciferase reporter gene qHTS assay in human keratinocytes (AID 1919969). Note: nearly all actives have a fitted effect of over 35% in size. Note: potency is the fitted concentration of half-maximal effect.
Experiment [3] deals with KiSS-1 receptor (Homo sapiens) (UniProt Q969F8). Kind of experiment: Human kisspeptin (KISS1R) small molecule agonists, calcium flux assay in KISS1R-HEK293 cells (AID 1920064; active = well fitted curve in the direction sought with a large enough effect in the repeat runs; an effect the other way counts as inactive or inconclusive). Summed up: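 Concentration-response testing used 15 concentrations in triplicate on human KISS1R-expressing HEK293 cells. Calcium-dependent fluorescence (Ex/Em 480/540) was followed kinetically for 3 min after compound transfer.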
KiSS-1 receptor (Homo sapiens), sequence (Q969F8 whole entry, looked up): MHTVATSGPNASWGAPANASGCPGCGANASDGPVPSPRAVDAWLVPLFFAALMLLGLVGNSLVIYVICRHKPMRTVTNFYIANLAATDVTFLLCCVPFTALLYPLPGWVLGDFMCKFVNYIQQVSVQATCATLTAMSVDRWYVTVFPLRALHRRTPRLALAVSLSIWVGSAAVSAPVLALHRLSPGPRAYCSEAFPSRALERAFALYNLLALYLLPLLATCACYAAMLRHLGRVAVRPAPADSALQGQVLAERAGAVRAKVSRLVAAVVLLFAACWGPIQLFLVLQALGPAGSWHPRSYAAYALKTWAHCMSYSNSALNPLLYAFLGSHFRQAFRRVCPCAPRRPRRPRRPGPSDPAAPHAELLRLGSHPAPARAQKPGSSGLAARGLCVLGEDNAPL

A short description of experiment [4]: G protein-coupled receptor (GPCR) small molecule agonists, calcium flux assay: HEK293 wild type cell line counter screen (AID 1920065). The method in brief: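 Fluorescence intensity signals activation. After overnight (18 h) culture and a 1 h calcium dye load at 37 C, compounds are added by pin tool and the plate read at 480/540 nm for 3 min in 1 s steps.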

Experiment [5] in a line: p53 small molecule agonists, cell-based qHTS assay with rat liver microsomes (AID 1963578). Summed up:
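Quantitative HTS of the Tox21 10K library: p53RE-bla cells, rat liver microsomes plus NADPH at 0.5 mg/mL final each, 16 h at 37 C, beta-lactamase fluorescence detection.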

Experiment [6] is described as follows: p53 small molecule agonists, cell-based qHTS assay with human liver microsomes: qHTS cell viability counter screen (AID 1963579). Note: nearly all actives have a fitted effect of over 45% in size. The method in brief: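 Viability of p53RE-bla cells is measured as CellTiter-Glo luminescence following a 16 h, 37 C incubation with compound, liver microsomes from human donors and NADPH.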
Experiment [7] is described as follows: p53 small molecule agonists, cell-based qHTS assay with rat liver microsomes: qHTS cell viability counter screen (AID 1963580). Note: nearly all actives have a fitted effect of over 45% in size. Note: potency is the fitted concentration of half-maximal effect. The method in brief: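 Luminescent ATP readout (CellTiter-Glo, 30 min at room temperature) reports viability of p53RE-bla HCT-116 cells after 16 h at 37 C with test compounds under metabolic activation by rat liver microsomes and NADPH at 0.5 mg/mL final each.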

Experiment [8] is described as follows: p53 small molecule agonists, cell-based qHTS assay: qHTS cell viability counter screen (AID 1963581). Note: nearly all actives have a fitted effect of over 45% in size. The method in brief:
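Luminescence from CellTiter-Glo, reflecting ATP content, serves as the cytotoxicity measure; it is taken after the 2 h reporter substrate step in HCT-116 p53RE-bla cells dosed for 16 h at 37 C.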

Experiment [9] is described as follows: p53 small molecule agonists, cell-based qHTS assay (AID 1963582; active = well fitted activation curve with a large enough effect in the signal ratio in the repeat runs, not every such curve was filed as active; the % refers to the signal ratio). Summed up: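 After plating, p53RE-bla cells sat 5 h in the incubator; compounds or DMSO vehicle were pinned in; a 16 h incubation at 37 C followed; FRET substrate was added and, 2 h later at RT, fluorescence was measured.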
Experiment [10] deals with 5-hydroxytryptamine receptor 2A (Homo sapiens) (UniProt P28223). The experiment can be described thus: 5-hydroxytryptamine receptor 2A (HTR2A) small molecule agonists, cell-based qHTS assay (AID 1963587). Note: nearly all actives have a fitted effect of over 30% in size. Note: potency is the fitted concentration of half-maximal effect. Summed up: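 HTR2A-CHO cells, plated 18 h at 37 C/5% CO2, dye-loaded 1 h at 37 C; compounds in DMSO added by pin tool (agonist mode). Intracellular calcium flux read as kinetic fluorescence on FDSS over 2 min at 1 s intervals.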
5-hydroxytryptamine receptor 2A (Homo sapiens), sequence (P28223 whole entry, looked up): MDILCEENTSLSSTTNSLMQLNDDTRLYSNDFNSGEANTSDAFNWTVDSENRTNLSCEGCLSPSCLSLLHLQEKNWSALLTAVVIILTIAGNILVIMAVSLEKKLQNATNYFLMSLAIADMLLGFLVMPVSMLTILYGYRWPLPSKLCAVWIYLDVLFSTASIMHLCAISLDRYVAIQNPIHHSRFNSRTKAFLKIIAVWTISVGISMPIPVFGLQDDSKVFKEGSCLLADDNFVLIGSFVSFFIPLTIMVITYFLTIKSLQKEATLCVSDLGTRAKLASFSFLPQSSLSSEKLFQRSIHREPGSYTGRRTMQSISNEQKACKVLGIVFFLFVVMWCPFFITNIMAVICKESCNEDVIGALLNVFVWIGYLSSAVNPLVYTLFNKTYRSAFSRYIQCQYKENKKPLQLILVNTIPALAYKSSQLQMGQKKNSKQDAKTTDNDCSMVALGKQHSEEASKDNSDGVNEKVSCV

In experiment [11] the target is Muscarinic acetylcholine receptor M1 (Homo sapiens) (UniProt P11229). The experiment can be described thus: Cholinergic receptor muscarinic 1 (CHRM1) small molecule antagonists, cell-based qHTS assay (AID 1963588). Note: nearly all actives have a fitted effect of over 40% in size. The method in brief:
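Compounds were tested at 15 concentrations in three independent runs. Dye-loaded CHRM1-CHO cells were exposed 5 min at room temperature before stimulation by acetylcholine added at 50nM. Intracellular calcium was read kinetically on FDSS for 3 min.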

Experiment [12] shares this target. The experiment can be described thus: Cholinergic receptor muscarinic 1 (CHRM1) small molecule agonists, cell-based qHTS assay (AID 1963589). Note: nearly all actives have a fitted effect of over 35% in size. The method in brief: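 Fluorescent calcium dye reports M1 activation in stably transfected CHO cells. Compounds, 15 concentrations, added after 1 h dye loading at 37 C; kinetic reading at 1 sec intervals.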
A short description of experiment [13]: cAMP Responsive Elements (CRE) small molecule agonists, cell-based qHTS assay (AID 1963590). Summed up: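 Compound exposure lasted 3 h at 37 C/5% CO2 in CRE-bla HEK 293T cells grown in assay medium with 10% dialyzed FBS and 25 mM HEPES. Reporter signal came from LiveBLAzer B/G FRET substrate, 2 h, room temperature.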
The nature of experiment [14]: cAMP Responsive Elements (CRE) small molecule antagonists, cell-based qHTS assay (AID 1963591; active = well fitted inhibition curve with a large enough effect in the signal ratio in the repeat runs, not every such curve was filed as active; the % refers to the signal ratio). Summed up:
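Stimulation used NKH477 at a final 0.25 uM for 3 h in compound-treated CRE-bla HEK293T cells, seeded 18 h beforehand. Reporter activity was measured with LiveBLAzer B/G FRET substrate after 2 h at room temperature.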

Experiment [15] deals with Beta-2 adrenergic receptor (Homo sapiens) (UniProt P07550). Kind of experiment: Adrenergic beta2 receptor (ADRB2) small molecule antagonists, cell-based qHTS assay (AID 1963592). Note: nearly all actives have a fitted effect of over 50% in size. Note: potency is the fitted concentration of half-maximal effect. The method in brief: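 Assay format: CHO-ADRB2 cells, 18-20hr seeding at 37C/5% CO2, then compound plus 1nM isoproterenol agonist mix for 0.5hr RT. Homogeneous time-resolved fluorescence cAMP detection after 1hr, expressed as 665/615 nm ratio.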
Beta-2 adrenergic receptor (Homo sapiens), sequence (P07550 whole entry, looked up): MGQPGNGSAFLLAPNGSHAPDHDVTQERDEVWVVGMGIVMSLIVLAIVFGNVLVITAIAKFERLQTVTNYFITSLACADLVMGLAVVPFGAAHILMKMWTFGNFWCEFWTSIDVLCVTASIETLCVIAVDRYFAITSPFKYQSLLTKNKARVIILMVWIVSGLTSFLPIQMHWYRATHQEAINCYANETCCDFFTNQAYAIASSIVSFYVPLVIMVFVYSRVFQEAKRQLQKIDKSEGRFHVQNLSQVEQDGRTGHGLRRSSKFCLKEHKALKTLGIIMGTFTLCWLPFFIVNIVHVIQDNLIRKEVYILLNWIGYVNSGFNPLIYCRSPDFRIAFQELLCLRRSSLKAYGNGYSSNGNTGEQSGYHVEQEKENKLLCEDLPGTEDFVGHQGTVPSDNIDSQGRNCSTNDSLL

The target in experiment [16] is D(2) dopamine receptor (Homo sapiens) (UniProt P14416). The experiment can be described thus: Dopamine D2 receptor (DRD2) small molecule antagonists, cell-based qHTS assay (AID 1963595; active = well fitted inhibition curve with a large enough effect in the signal ratio in the repeat runs, with a control signal flat; the % refers to the signal ratio). The method in brief: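 DRD2-HEK293; 0.1 mM Ro20-1724; cpd 10 min RT; NKH477 200 nM + quinpirole 12 nM, 30 min RT; HTRF cAMP (cAMP-d2/anti-cAMP cryptate), 665/620 nm ratio after 1 h.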
D(2) dopamine receptor (Homo sapiens), sequence (P14416 whole entry, looked up): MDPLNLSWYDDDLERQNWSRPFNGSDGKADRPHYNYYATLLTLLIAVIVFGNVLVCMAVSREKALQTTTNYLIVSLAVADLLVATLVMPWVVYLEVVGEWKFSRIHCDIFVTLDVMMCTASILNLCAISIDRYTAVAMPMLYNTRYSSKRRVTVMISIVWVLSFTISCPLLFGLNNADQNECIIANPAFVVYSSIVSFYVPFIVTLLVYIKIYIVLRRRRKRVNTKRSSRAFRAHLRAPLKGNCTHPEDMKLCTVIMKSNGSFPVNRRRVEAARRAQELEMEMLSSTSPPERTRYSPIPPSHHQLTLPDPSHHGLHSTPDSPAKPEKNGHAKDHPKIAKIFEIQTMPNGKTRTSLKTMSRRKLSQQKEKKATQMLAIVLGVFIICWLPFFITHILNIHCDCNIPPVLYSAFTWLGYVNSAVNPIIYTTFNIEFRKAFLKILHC

Experiment [17] is described as follows: p53 small molecule agonists, cell-based qHTS assay with human liver microsomes (AID 1963577).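 Note: p53 response element beta-lactamase reporter cells with liver microsomes plus NADPH.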 The method in brief: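 HLM-supplemented p53RE-bla reporter assay: 16 h compound exposure at 37 C, microsomes and NADPH each 0.5 mg/mL final, read by fluorescence intensity.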
For experiment [18], the target named is 5-hydroxytryptamine receptor 2A (Homo sapiens) (UniProt P28223). Kind of experiment: 5-hydroxytryptamine receptor 2A (HTR2A) small molecule antagonists, cell-based qHTS assay (AID 1963586). Note: nearly all actives have a fitted effect of over 45% in size. The method in brief: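 CHO cells stably expressing human HTR2A were plated for 18 h at 37 C, then loaded with calcium dye for 1 h. Compounds were preincubated 5 min at room temperature before DOI (4 nM solution) was added. Kinetic fluorescence was read for 3 min.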

Experiment [19] has as its target Beta-2 adrenergic receptor (Homo sapiens) (UniProt P07550). Kind of experiment: Adrenergic beta2 receptor (ADRB2) small molecule agonists, cell-based qHTS assay (AID 1963593).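 Note: CHO cells stably overexpressing human ADRB2.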 The method in brief: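 CHO cells stably over-expressing ADRB2 were plated overnight at 37C, then dosed with compounds plus a stimulation mix containing 100uM IBMX and 25uM Ro-20-1724 for 0.5hr at room temperature. cAMP was measured by HTRF competition, 1hr.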

In experiment [20] the target is D(2) dopamine receptor (Homo sapiens) (UniProt P14416). The experiment can be described thus: Dopamine D2 receptor (DRD2) small molecule agonists, cell-based qHTS assay (AID 1963594). Note: nearly all actives have a fitted effect of over 35% in size. The method in brief:
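HEK293 cells stably expressing DRD2 were cultured 24 h at 37 C, then given Ro20-1724 (0.1 mM final) and compounds for 10 min at room temperature. NKH477 (200nM) was then added for 30 min. cAMP was read by HTRF.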

Each structure is given as a SMILES string. Where “and” joins values, the source holds several entries; their conditions need not be identical. Equal entries are not always repeated. Records with an inconclusive call do not appear. Some structures have more than one record in an assay (separate samples or runs), and their calls can disagree. Calls of active or inactive are those of the source. Unless noted, calls come from the whole dose curve.

Muscarinic acetylcholine receptor M1 (Homo sapiens), sequence (P11229 whole entry, looked up): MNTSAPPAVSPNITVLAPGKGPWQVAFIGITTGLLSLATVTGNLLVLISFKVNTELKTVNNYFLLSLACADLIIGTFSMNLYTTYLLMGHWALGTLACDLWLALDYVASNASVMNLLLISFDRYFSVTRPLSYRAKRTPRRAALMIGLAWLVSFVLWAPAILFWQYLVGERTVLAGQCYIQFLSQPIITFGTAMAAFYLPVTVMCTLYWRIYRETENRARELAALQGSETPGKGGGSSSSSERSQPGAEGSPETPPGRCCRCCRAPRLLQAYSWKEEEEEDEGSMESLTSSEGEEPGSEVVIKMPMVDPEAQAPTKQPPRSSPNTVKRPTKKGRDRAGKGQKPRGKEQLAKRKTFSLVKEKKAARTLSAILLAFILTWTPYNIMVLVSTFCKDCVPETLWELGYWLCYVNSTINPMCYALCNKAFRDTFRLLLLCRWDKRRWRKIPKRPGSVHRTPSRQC

Consider `CC(C)(C1CCC(O)CC1)C1CCC(O)CC1` (stereo not drawn), for which the Potency entry in experiment [1], in experiment [2], in experiment [3], in experiment [4], in experiment [5] and in [6] was “inactive” throughout. Further, the Potency result in experiment [7], in [8], in experiment [9], in [10], in experiment [11] and in [12] was “inactive” in each case. Also, the Potency entry in experiment [13], in experiment [14], in [15] and in [16] was “inactive” each time.

`Oc1ccc(Cl)cc1Cc1ccccc1`: the Potency in experiment [1] was 43.3 µM (active) and 31 µM (active); in experiment [2] it was 22 µM (active) and inactive; in experiment [7], 45.7 µM (active) and inactive; in experiment [10], 44.2 µM (active) and inactive; in [15], 61.9 µM (active) and inactive. Besides, the Potency result in experiment [3], in [4], in experiment [17], in [5], in experiment [8] and in [9] was “inactive” in each case. The Potency result in experiment [18], in [11], in [12], in experiment [14] and in experiment [16] was “inactive” throughout.

For `Nc1ccc(N)cc1`, the Potency entry in [1], in [3], in experiment [4], in experiment [6], in experiment [7] and in experiment [8] was “inactive” in each case. The Potency result in experiment [18], in [10], in experiment [11], in experiment [12], in experiment [13] and in [14] was “inactive” throughout. The Potency entry in experiment [15], in experiment [19], in experiment [20] and in experiment [16] was “inactive” each time. The Potency in [2] was 61.1 µM (active) and 18.8 µM (active) and inactive.

For the compound `ClCC(Br)CBr` (stereo not drawn), the Potency result in [1], in [2], in experiment [4], in [17], in experiment [5] and in [6] was “inactive” throughout. Also, the Potency entry in experiment [7], in experiment [8], in experiment [9], in experiment [18], in experiment [10] and in [11] was “inactive” each time. The Potency result in experiment [12], in experiment [13], in experiment [14], in [15], in experiment [20] and in [16] was “inactive” each time.

Take `CCOP(=S)(OCC)SCn1c(=O)oc2cc(Cl)ccc21`: the Potency entry in experiment [1], in [3], in experiment [4], in experiment [6], in experiment [7] and in experiment [8] was “inactive” throughout. The Potency result in [9], in [18], in experiment [10], in experiment [11], in experiment [12] and in [15] was “inactive” each time. The Potency result in experiment [20] and in [16] was “inactive” in each case. Besides, in experiment [2], the Potency is 32.9 µM (active) and 61.1 µM (active).

In the case of `Cc1cnc[nH]1`, the Potency result in experiment [1], in experiment [2], in [3], in experiment [4], in experiment [17] and in experiment [5] was “inactive” in each case. Also, the Potency result in experiment [7], in [8], in [9], in [18], in experiment [10] and in experiment [11] was “inactive” throughout. Also, the Potency entry in [12], in [13], in [14], in experiment [15], in [19] and in experiment [20] was “inactive” each time. Further, in experiment [16], the Potency entry is “inactive”.

Turning to `CCCCCCC1CCOC1=O` (stereo not drawn), the Potency result in experiment [1], in experiment [2], in experiment [3], in experiment [17], in [5] and in experiment [6] was “inactive” throughout. Also, the Potency result in experiment [7], in experiment [8], in experiment [9], in experiment [18], in experiment [10] and in experiment [11] was “inactive” each time. In addition, the Potency entry in experiment [12], in [13], in experiment [15], in experiment [20] and in [16] was “inactive” throughout.
